Binding signal data for one sequence are collected here from article PMC7862700, “An all-to-all approach to the identification of sequence-specific readers for epigenetic DNA modifications on cytosine”.

Common to all, as to test: DAPPL (digital affinity profiling via proximity ligation, sequencing); 10 mM Tris-HCl pH 7.5, 50 mM NaCl, 1 mM DTT, 4% glycerol, room temperature, 30 min; GST-TFs on glutathione beads, 16-mer random dsDNA library, 0.1% formaldehyde crosslink after washing; high values mean tight binding
One experiment addresses T1, FLI1 (Homo sapiens, UniProt Q01543 1-452).
T1 sequence: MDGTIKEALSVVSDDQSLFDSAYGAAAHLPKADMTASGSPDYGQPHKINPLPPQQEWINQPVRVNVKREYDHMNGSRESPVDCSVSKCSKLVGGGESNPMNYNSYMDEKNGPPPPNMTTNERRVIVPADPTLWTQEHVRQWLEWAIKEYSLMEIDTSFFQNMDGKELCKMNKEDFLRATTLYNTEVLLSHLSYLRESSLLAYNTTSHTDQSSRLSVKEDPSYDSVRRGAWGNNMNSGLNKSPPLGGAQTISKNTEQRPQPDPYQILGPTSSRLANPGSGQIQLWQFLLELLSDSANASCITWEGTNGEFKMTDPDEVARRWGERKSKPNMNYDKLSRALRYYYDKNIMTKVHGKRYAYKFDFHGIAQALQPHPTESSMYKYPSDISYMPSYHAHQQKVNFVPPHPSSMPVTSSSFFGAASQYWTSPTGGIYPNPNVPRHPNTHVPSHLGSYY
The following applies: protein: recombinant; tags: N-terminal GST; dsDNA, one strand shown. Put shortly:
(§1)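 Human transcription factors were made in yeast as GST fusions, captured on glutathione beads and barcoded with DNA. With a tag-only sample included, the pool was incubated with 200 nmole of a random double-stranded 16-mer DNA library in Tris/NaCl/DTT/glycerol buffer at room temperature for 30 min, then crosslinked with 0.1% formaldehyde after washing, ligated by proximity, amplified and sequenced. For binding signal, each hexamer's read frequency for a factor is divided by its frequency for the tag-only sample.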

Another experiment has as its target T2, ELK1 (Homo sapiens, UniProt P19419 1-428).
T2 sequence: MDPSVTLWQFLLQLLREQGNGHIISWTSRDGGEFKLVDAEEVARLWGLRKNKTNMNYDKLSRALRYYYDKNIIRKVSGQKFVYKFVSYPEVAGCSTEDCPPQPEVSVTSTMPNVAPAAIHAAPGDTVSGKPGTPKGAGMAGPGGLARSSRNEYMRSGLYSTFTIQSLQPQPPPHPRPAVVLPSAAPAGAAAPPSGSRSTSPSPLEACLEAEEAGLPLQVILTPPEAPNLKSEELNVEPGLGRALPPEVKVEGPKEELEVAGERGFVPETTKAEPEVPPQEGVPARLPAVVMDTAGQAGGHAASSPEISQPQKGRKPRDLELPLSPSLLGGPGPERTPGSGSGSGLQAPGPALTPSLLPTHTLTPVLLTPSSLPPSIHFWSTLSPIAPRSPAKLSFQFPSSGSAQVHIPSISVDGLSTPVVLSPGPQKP
The following applies: protein: recombinant; tags: N-terminal GST; dsDNA, one strand shown. Put shortly:
as §1

The target of a further experiment is T3, GABPA (Homo sapiens, UniProt Q06546 1-454).
T3 sequence: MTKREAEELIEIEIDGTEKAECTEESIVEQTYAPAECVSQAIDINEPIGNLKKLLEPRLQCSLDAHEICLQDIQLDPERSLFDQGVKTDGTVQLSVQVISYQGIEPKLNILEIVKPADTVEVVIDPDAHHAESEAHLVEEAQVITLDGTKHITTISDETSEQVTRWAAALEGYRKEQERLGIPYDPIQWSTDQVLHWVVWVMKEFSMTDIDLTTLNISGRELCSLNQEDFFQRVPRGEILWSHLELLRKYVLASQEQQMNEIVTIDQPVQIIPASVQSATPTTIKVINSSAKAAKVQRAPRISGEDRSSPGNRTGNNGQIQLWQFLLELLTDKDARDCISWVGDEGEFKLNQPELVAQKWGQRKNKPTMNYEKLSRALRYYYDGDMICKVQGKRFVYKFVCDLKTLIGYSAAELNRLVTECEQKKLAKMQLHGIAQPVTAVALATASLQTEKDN
The following applies: protein: recombinant; tags: N-terminal GST; dsDNA, one strand shown. Put shortly: as §1

For a further experiment, the target named is T4, ERG (Homo sapiens, UniProt P11308 1-479).
T4 sequence: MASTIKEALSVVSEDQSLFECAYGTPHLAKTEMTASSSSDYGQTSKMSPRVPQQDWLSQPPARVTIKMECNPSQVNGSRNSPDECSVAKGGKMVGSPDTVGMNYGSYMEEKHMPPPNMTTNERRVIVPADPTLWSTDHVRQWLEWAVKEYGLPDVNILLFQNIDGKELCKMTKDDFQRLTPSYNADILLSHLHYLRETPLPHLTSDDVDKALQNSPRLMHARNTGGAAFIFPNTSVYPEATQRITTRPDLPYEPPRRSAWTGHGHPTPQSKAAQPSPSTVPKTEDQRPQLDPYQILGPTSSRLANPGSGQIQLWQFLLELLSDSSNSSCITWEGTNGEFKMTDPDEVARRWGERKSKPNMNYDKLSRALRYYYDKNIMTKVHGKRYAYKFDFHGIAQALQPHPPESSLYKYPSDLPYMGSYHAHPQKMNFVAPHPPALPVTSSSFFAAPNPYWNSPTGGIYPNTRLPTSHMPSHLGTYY
The following applies: protein: recombinant; tags: N-terminal GST; dsDNA, one strand shown. The method in brief: as §1

In another experiment the target is ELF1 (Homo sapiens, UniProt P32519 1-619). The following applies: protein: recombinant; tags: N-terminal GST; dsDNA, one strand shown. Put shortly:
as §1

Another experiment deals with T5, EHF (Homo sapiens, UniProt Q9NZC4 1-300).
T5 sequence: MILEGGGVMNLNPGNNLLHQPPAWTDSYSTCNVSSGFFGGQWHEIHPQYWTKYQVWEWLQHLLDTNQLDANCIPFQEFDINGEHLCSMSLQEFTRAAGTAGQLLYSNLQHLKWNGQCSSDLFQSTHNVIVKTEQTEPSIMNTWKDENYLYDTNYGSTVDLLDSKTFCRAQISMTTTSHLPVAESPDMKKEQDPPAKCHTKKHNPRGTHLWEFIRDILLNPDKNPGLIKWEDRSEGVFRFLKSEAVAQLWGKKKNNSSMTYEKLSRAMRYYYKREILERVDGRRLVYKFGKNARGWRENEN
The following applies: protein: recombinant; tags: N-terminal GST; dsDNA, one strand shown. The method in brief:
as §1

In the next experiment the target is SPI1 (Homo sapiens, UniProt P17947 1-270). The following applies: protein: recombinant; tags: N-terminal GST; dsDNA, one strand shown. The method in brief: as §1
The target of a further experiment is SPIB (Homo sapiens, UniProt Q01892 1-262). The following applies: protein: recombinant; tags: N-terminal GST; dsDNA, one strand shown. The method in brief: as §1
A further experiment has as its target T6, ELK3 (Homo sapiens, UniProt P41970 1-407).
T6 sequence: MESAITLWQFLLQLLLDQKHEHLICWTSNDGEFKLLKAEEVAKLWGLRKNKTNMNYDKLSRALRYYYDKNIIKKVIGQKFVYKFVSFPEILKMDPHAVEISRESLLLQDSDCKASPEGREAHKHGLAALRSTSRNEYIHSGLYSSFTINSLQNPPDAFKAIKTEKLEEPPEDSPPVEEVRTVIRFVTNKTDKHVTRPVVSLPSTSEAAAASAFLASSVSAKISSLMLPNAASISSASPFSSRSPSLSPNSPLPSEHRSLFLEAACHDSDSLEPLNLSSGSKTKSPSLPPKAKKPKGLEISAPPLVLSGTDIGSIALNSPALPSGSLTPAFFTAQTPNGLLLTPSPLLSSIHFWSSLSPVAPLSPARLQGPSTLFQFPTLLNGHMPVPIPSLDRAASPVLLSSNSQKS
The following applies: protein: recombinant; tags: N-terminal GST; dsDNA, one strand shown. Put shortly:
as §1

A further experiment addresses T7, FEV (Homo sapiens, UniProt Q99581 1-238).
T7 sequence: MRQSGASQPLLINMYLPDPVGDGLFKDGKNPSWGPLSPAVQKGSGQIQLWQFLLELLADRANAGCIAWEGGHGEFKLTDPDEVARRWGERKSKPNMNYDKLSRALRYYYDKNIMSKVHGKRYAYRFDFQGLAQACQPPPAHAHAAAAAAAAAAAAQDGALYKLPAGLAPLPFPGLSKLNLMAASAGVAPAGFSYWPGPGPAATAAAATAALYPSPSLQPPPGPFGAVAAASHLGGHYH
The following applies: protein: recombinant; tags: N-terminal GST; dsDNA, one strand shown. Put shortly: as §1

In the next experiment the target is ETV5 (Homo sapiens, UniProt P41161 1-510). The following applies: protein: recombinant; tags: N-terminal GST; dsDNA, one strand shown. The method in brief:
as §1

In the next experiment the target is HSF1 (Homo sapiens, UniProt Q00613 1-529). The following applies: protein: recombinant; tags: N-terminal GST; chain copies: 3; dsDNA, one strand shown. Put shortly: as §1
In another experiment the target is T8, SPIC (Homo sapiens, UniProt Q8N5J4 1-248).
T8 sequence: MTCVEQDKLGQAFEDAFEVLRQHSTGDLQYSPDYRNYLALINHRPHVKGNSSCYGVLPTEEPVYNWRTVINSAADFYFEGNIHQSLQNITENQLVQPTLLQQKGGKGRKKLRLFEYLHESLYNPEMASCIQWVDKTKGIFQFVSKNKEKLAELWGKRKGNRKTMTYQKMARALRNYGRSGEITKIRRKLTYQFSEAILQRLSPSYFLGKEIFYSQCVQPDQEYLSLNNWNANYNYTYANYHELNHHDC
The following applies: protein: recombinant; tags: N-terminal GST; dsDNA, one strand shown. The method in brief: as §1

For the next experiment, the target named is ELF4 (Homo sapiens, UniProt Q99607 1-663). The following applies: protein: recombinant; tags: N-terminal GST; dsDNA, one strand shown. Put shortly: as §1
The target of the next experiment is T9, ELK4 (Homo sapiens, UniProt P28324-2 1-405).
T9 sequence: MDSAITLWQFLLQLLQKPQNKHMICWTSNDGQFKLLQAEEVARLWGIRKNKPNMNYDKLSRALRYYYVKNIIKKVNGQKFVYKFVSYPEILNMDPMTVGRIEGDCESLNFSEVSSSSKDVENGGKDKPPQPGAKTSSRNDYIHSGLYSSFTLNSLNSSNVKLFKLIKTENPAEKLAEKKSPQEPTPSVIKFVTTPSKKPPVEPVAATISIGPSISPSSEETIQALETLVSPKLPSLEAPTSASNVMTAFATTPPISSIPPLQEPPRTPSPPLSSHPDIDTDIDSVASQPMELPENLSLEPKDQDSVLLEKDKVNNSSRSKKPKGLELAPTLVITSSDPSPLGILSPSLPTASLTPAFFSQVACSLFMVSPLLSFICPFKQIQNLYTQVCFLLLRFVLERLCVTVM
The following applies: protein: recombinant; tags: N-terminal GST; dsDNA, one strand shown. The method in brief: as §1

The next experiment has as its target T10, ETV2 (Homo sapiens, UniProt O00321 1-342).
T10 sequence: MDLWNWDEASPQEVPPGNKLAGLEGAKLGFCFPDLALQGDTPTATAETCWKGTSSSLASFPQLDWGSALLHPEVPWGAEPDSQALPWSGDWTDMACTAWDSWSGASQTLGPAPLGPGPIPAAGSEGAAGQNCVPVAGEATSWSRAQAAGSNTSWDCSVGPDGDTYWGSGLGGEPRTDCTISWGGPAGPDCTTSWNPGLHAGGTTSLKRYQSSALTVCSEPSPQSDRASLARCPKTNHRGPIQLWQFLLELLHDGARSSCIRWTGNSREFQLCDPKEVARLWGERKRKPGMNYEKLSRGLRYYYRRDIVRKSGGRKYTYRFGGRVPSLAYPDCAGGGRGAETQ
The following applies: protein: recombinant; tags: N-terminal GST; dsDNA, one strand shown. The method in brief: as §1

In another experiment the target is T11, ELF3 (Homo sapiens, UniProt P78545 1-371).
T11 sequence: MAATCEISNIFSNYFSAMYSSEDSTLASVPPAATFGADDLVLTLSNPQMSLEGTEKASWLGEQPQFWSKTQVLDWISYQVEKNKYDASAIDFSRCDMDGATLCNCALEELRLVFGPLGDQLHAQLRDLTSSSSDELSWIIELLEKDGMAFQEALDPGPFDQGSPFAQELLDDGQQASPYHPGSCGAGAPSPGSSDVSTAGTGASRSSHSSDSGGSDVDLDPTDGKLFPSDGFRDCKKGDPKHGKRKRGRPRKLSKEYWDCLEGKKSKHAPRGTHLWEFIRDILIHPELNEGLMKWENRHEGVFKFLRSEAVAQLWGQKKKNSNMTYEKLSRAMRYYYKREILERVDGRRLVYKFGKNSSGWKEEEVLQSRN
The following applies: protein: recombinant; tags: N-terminal GST; dsDNA, one strand shown. Put shortly:
as §1

The target of another experiment is ETV1 (Homo sapiens, UniProt P50549 1-477). The following applies: protein: recombinant; tags: N-terminal GST; dsDNA, one strand shown. The method in brief: as §1
Chain of ETV1 (P50549 whole entry): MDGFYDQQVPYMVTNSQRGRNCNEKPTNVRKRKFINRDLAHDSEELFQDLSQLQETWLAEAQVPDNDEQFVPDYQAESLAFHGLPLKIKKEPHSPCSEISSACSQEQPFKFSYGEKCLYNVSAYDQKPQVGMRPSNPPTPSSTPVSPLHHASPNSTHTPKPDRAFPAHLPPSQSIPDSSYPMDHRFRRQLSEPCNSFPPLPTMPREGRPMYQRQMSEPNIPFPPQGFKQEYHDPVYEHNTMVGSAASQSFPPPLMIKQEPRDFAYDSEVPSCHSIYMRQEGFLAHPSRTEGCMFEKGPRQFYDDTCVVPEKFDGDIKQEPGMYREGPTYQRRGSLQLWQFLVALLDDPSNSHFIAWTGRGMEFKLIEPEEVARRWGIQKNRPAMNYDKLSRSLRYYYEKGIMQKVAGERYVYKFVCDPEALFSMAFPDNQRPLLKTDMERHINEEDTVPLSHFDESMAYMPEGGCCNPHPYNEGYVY

Chain of HSF1 (Q00613 whole entry): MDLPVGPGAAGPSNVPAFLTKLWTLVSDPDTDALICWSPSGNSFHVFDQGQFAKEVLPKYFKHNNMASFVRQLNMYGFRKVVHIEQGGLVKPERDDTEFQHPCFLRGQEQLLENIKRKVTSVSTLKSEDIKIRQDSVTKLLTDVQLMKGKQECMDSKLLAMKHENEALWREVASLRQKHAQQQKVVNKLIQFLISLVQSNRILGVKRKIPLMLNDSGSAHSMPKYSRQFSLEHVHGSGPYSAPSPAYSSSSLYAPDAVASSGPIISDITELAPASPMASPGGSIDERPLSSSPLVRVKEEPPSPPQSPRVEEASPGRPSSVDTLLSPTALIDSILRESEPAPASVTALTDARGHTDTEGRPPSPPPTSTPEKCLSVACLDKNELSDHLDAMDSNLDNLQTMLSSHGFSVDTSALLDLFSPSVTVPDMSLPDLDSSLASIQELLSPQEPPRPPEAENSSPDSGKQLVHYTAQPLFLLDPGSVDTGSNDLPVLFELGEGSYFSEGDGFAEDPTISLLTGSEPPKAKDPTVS
Chain of ELF1 (P32519 whole entry): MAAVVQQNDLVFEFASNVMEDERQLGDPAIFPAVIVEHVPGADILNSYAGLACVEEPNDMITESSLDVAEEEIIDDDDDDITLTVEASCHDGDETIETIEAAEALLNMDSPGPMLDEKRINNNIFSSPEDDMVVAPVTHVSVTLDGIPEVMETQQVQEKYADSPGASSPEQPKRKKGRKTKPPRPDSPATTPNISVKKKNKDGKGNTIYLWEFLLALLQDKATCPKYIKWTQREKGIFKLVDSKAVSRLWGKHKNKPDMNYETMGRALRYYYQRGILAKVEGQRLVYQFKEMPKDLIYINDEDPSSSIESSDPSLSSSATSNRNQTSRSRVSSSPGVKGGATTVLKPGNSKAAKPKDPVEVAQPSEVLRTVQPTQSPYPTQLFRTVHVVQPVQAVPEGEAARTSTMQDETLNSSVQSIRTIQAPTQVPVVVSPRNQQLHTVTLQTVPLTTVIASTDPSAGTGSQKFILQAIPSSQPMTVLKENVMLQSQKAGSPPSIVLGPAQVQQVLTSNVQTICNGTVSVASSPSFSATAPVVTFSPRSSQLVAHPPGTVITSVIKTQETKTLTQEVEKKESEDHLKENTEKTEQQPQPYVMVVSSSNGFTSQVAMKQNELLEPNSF
Chain of SPIB (Q01892 whole entry): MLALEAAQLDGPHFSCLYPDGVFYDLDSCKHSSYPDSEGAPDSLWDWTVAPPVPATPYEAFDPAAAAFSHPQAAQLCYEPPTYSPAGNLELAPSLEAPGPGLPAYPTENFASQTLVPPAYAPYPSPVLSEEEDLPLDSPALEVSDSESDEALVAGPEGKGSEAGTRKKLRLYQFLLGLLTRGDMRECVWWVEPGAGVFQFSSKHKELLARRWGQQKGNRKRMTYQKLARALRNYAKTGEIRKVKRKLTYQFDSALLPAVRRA
Chain of ETV5 (P41161 whole entry): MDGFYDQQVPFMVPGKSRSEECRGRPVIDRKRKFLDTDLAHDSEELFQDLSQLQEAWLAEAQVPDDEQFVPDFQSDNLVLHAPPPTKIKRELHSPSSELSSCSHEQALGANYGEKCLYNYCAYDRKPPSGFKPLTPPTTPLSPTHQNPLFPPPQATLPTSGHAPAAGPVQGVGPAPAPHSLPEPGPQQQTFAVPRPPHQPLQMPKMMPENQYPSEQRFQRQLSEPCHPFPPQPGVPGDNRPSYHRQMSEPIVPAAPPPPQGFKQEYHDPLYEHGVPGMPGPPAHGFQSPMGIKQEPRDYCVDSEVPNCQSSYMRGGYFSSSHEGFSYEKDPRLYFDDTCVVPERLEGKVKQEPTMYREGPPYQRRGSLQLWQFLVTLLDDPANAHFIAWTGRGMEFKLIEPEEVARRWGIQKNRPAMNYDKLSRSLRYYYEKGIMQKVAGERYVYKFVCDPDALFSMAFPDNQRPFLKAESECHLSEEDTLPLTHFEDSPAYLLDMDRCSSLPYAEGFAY
Chain of ELF4 (Q99607 whole entry): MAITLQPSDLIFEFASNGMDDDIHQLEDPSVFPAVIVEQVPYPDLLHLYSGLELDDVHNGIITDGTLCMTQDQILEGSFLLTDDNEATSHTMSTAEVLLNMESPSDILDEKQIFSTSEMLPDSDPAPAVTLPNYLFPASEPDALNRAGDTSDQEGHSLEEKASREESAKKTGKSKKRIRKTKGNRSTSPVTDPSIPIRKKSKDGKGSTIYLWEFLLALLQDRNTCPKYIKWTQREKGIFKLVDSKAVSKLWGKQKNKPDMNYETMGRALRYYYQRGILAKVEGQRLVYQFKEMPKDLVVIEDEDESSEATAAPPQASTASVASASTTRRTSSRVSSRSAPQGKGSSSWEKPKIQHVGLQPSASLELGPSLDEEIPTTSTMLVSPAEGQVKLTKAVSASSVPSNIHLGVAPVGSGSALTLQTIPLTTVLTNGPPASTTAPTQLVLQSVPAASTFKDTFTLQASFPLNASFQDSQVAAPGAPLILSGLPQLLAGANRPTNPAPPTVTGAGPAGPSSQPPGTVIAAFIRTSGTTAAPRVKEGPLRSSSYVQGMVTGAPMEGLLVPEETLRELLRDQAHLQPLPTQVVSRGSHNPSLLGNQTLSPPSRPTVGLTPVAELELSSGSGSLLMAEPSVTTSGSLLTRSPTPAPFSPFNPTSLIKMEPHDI

As for GTGTTC, the binding signal with FLI1 is 1.13 fold enrichment (6-mer frequency, TF over GST control); with ELK1, 1.25 fold enrichment (6-mer frequency, TF over GST control); with GABPA, 1.26 fold enrichment (6-mer frequency, TF over GST control); with ERG, 1.22 fold enrichment (6-mer frequency, TF over GST control); with ELF1, 1.1 fold enrichment (6-mer frequency, TF over GST control); with EHF it was 1.15 fold enrichment (6-mer frequency, TF over GST control). Moreover, the binding signal in the experiment with SPI1 was 1.28 fold enrichment (6-mer frequency, TF over GST control); with SPIB it was 1.09 fold enrichment (6-mer frequency, TF over GST control); with ELK3, 1.1 fold enrichment (6-mer frequency, TF over GST control); in the experiment with FEV it was 1.08 fold enrichment (6-mer frequency, TF over GST control); with ETV5, 1.14 fold enrichment (6-mer frequency, TF over GST control); with HSF1 it was 1.12 fold enrichment (6-mer frequency, TF over GST control). The binding signal with SPIC is 1.36 fold enrichment (6-mer frequency, TF over GST control); in the experiment with ELF4 it was 1.12 fold enrichment (6-mer frequency, TF over GST control); with ELK4, 1.25 fold enrichment (6-mer frequency, TF over GST control); with ETV2 it was 1.15 fold enrichment (6-mer frequency, TF over GST control); with ELF3 it was 1.19 fold enrichment (6-mer frequency, TF over GST control); in the experiment with ETV1 it was 1.14 fold enrichment (6-mer frequency, TF over GST control).
